Screens as filed in PubChem.
This excerpt belongs to a sample that is enriched for hits.
CRE-bla Fsk – modulators of forskolin-stimulated CRE signaling in CHO cells | CHO CRE-bla reporter (cAMP response element driving beta-lactamase), forskolin EC10, beta-lactamase ratio | Potency, µM (series often up to 38.2 µM), for inactives: top-dose activity change, negative = inhibition, most hits filed as activators | actives 2.5% (n = 71,000) | AID 662; active = well fitted activation curve with a large enough effect in the signal ratio, with a control signal flat, not every such curve was filed as active; inconclusive = small, poorly fitted or top-dose-only effect, or effect the other way, or a change in a side signal; the % refers to the signal ratio; also: potency is read from the fitted curve at half-maximal effect; % of control where 0% means no effect
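qHTS titration format; CRE-bla CHO reporter; stimulus EC10 NKH 477, a water-soluble forskolin. Read: CCF4 460/530 nm ratio. Potency expressed as AC50 for activators or inhibitors.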
IkB signaling – suppresses IkB signaling in ABC-DLBCL reporter cells; Potency, µM (series often up to 57.1 µM), without a hit: top-dose IkBa stabilization activation; actives 0.04% (n = 110,000); ABC-DLBCL IkBa-CBG/CBR dual luciferase ratio, 4 h; response scale: scaled: untreated 0%, proteasome inhibitor 100%; active = well fitted curve in the direction sought with a large enough effect in the signal ratio, not every such curve was filed as active; inconclusive = small, poorly fitted or top-dose-only effect, or a change in a side signal; the % refers to the signal ratio;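 also: potency is read from the fitted curve at half-maximal effect; the direction sought is a rising ratio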
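Curves were fitted separately to fusion (green), unfused (red) and ratio luminescence, then classed by r2, magnitude and activity. Cells: OCI-Ly3, 4 h compound plus doxycycline at 37C; 10 uM MG-132 defined full response.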
Epigenetic mod – epigenetic GFP locus derepression in mouse cells. AID 597. actives 0.09% (n = 68,000). mouse C127i GFP locus derepression, cytometry, 30 h. Potency, µM (top dose mostly 46.1 µM), for inactives: at the top dose GFP derepression (activation); also: % of control where 0% means no effect
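Locus derepression in mouse mammary C127i cells whose integrated CMV-GFP reporter is normally silent; GFP expression after 30 h compound treatment was quantified by counting fluorescent cells.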
HBB splice mod – modulators of hemoglobin beta chain splicing. HBB splicing reporter cell assay, activation; EGFP reporter with mutant IVS2-654 intron; response scale: normalised to 500 nM splice-correcting PNA. Potency, µM (highest dose often 46.1 µM), without a hit: top-dose activation, actives largely listed as activators. actives 0.06% (n = 65,000). AID 925; also: potency is read from the fitted curve at half-maximal effect; 0% is about no effect
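Compounds were applied for 2 days to HeLa EGFP-654 cells, 500/well in Optimem with 2% FCS. The reporter's EGFP is disrupted by mis-splicing of beta-globin intron IVS2-654. Readout: summed well GFP fluorescence from 488 nm laser scanning; reference was 500 nM antisense […] 654 PNA.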
ERK AVP block – vasopressin-driven ERK pathway inhibition; actives 0.99% (n = 72,000); Potency, µM (top dose mostly 57.5 µM), without a hit: at the top dose activity, negative = inhibition, actives largely listed as inhibitors; HEK293-V1b, vasopressin-stimulated pERK AlphaScreen; also: potency is read from the fitted curve at half-maximal effect; % is scaled to controls: 0 for no effect and ±100 for the full control effect; nearly all actives have a fitted effect of over 55% in size
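Overnight-seeded V1b-HEK293 cells in 1% FBS got compound, then vasopressin (25 nM final, 5 min, 37C), then lysis buffer. AlphaScreen detection of phospho-ERK; activity normalized to basal and full-stimulation controls.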
An asterisk follows results filed as active; ? = inconclusive; . = no result shown; [ ] = another dose, or the depositor's remark. Unless noted, calls follow the shape of the dose curve; as a rule, active = well fitted curve in the direction sought with a large enough effect; inconclusive = small, poorly fitted or top-dose-only effect, or another doubt; inactive = no such curve, though single readings can be large; an effect the other way counts as inactive or inconclusive.

SMILES	CRE-bla Fsk	IkB signaling	Epigenetic mod	HBB splice mod	ERK AVP block
CCOc1ccc(C(=O)c2cn(CC(=O)Nc3ccc(OC)cc3)c3cc4c(cc3c2=O)OCO4)cc1	.	0.3%	.	.	.
N#C/C(=C\c1ccc(Cl)cc1Cl)c1nc(-c2cccc(Cl)c2)cs1	.	-3.1%	.	.	.
COc1cc(OC)c(Nc2cc(C)nc3nc(C)nn23)cc1Cl	7.94µM*	2.3%	-3.4%	-0.1%	-20.2%
CCc1ccccc1N(C)C(=O)c1nn(-c2ccc(OC)cc2)c(=O)c2c1c1ccccc1n2C	.	-0.2%	.	.	.
CC1(C)C=Cc2c(cc3occ(-c4ccc5c(c4)OCO5)c(=O)c3c2O)O1	.	.	.	.	-0.4%
O=C(Cn1c(=O)n(Cc2ccc(F)cc2)c(=O)c2sc3ccccc3c21)NCc1ccccc1Cl	.	2.3%	.	.	.
Cc1cccc(N2CCN(C(=O)c3cn(C)c(=O)c4c3c3ccccc3n4C)CC2)c1C	?	?	-1.2%	-0.8%	20µM*
Cn1c(=O)c2sccc2n2c(CCC(=O)NCc3ccccc3)nnc12	.	2.5%	.	.	.
CCOc1ccccc1CNC(=O)c1cc2occc2n1C	-2.2%	1.8%	-2.3%	-1.1%	20µM*
Cc1cc(N2CCN(C)CC2)nc2ccc(NC(=O)c3ccc4c(c3)OCO4)cc12	13.7%	?	4.3%	-0.1%	12.6µM*
CCn1c(N2CCN(CC(=O)c3c(C)n(C)c4ccccc34)CC2)nc2c1c(=O)[nH]c(=O)n2C	10µM*	-1.9%	0.0%	1.1%[1.84 µM]	-13.6%
O=C(CC1COc2ccccc2O1)Nc1ccccn1 (configuration not stated)	-13.1%	1.0%	-2.9%	0.5%	-20.0%
CCOc1ccc(NC(=O)c2cc3c(=O)n4cccc(C)c4nc3s2)cc1	.	-3.0%	.	.	.
COc1ccc(OC)c(CCNC(=O)Cn2sc3nc(C)cc(C)c3c2=O)c1	?	?	3.1%	-0.3%	15.8µM*
CN1CCN(S(=O)(=O)c2cccc(C(=O)Nc3sc4c(c3C(N)=O)CCCC4)c2)CC1	0.794µM*	-1.1%	-0.1%	-1.3%	-19.7%
COc1cc(C2=NOC(C(=O)N3CCCc4ccccc43)C2)cc(OC)c1OC (configuration not stated)	12.6µM*	?	0.2%	3.3%	-7.7%
COc1ccc(NC(=O)Nc2nnc(N3CCCCCC3)s2)c(OC)c1	.	0.9%	.	.	.
CCC1CCCCN1CC(=O)Nc1cc(C)nn1-c1nc(C)cc(C)n1 (configuration not stated)	2.51µM*	0.0%	0.0%	-0.7%	1.4%
O=C1[C@H]2[C@H]3[C@H](O)[C@H](O)C/C(=N/OCc4ccccc4)[C@H]3CC[C@@H]2C(=O)N1Cc1ccc2c(c1)OCO2	.	.	.	1.2%[9.22 µM]	19.9%[11.5 µM]
Cn1c2ccccc2c2ncn(Cc3ccco3)c(=O)c21	10µM*	4.0%	-2.0%	1.2%[1.84 µM]	-20.0%
CCOC(=O)C1CCN(C(c2cccs2)c2sc3nc(C)nn3c2O)CC1 (configuration not stated)	6.31µM*	?	.	-0.7%	.
Oc1ccc(Br)cc1/C=N/n1cnc2ccccc21	?	10.0%	0.0%	-2.2%[57.5 µM]	15.8µM*
C=CCSc1nc2c(c(=O)[nH]c(=O)n2C)n1C(C)C	10µM*	-1.1%	0.0%	.	-6.2%
CC(C)[C@@H](CC(=O)N[C@@H]1CCNC[C@H]1C(=O)N[C@H](CC(=O)N[C@@H](CCC(=O)O)CC(=O)O)Cc1c[nH]c2ccccc12)NC(=O)C[C@H](Cc1c[nH]c2ccccc12)NC(=O)[C@@H]1CCCC[C@H]1N	-12.4%	2.1%	.	-0.7%	.
CCOCCCNC(=O)c1cn(C)c(=O)c2cc(OC)c(OC)cc12	5.01µM*	1.2%	1.2%	-0.2%	-2.3%
SMILES	CRE-bla Fsk	IkB signaling	Epigenetic mod	HBB splice mod	ERK AVP block
Cn1cccc1C(=O)N1CCC2(CC1)CCN(c1ccc(-c3ccccc3)cc1)CC2	-7.6%	4.2%[11.4 µM]	-0.1%[9.22 µM]	-2.3%	-29.9%
CCN(CC)C(=O)c1cn(C)c(=O)c2cc(OC)c(OC)cc12	?	-0.6%	2.2%	-1.3%	17.1%
CN1CCc2c(sc(NC(=O)c3ccc(S(=O)(=O)N4CCOCC4)cc3)c2C(N)=O)C1	0.3%	-3.1%	.	3.4%	.
CC1(C)S[C@H]2[C@@H](NC(=O)C(N)c3ccccc3)C(=O)N2[C@H]1C(=O)O (some centres not stated)	.	.	.	.	4.7%
CCOC(=O)Cc1nnc(NC(=O)CSc2nnc3c4ccccc4n(C(C)C)c3n2)s1	10µM*	0.7%	2.3%	-0.7%	-4.2%
COc1ccccc1NC(=O)CSc1nc2nc(C)cc(C)c2c(=O)[nH]1	10µM*	3.1%	-6.5%	-1.5%	-12.3%
CCNc1ncc2nc(-c3ccc(OC)cc3)c(=O)n(Cc3cccc(OC)c3)c2n1	?	0.9%[11.4 µM]	-2.7%[9.22 µM]	1.7%	-3.7%
CC(C)[C@@H]1NC(=O)[C@H](CCCCN)NC(=O)[C@H](Cc2c[nH]c3ccccc23)NC(=O)[C@H](Cc2ccc(O)cc2)NC(=O)[C@H](C)N(C)C(=O)[C@H](Cc2ccccc2)NC1=O	-7.7%	-2.6%	-1.7%	2.0%	-21.8%
NC1=N[C@H](c2ccc(Cl)cc2)N(c2ccc(S(=O)(=O)Nc3ncccn3)cc2)C(N)=N1	0.1%[7.6 µM]	0.9%[11.4 µM]	2.3%[9.22 µM]	5.1%[9.22 µM]	?
COc1ccccc1NC(=O)CSc1ncn[nH]1	-1.3%	-2.5%	-1.9%	-1.4%	10.8%
Cc1ccc(NC(=O)Cn2cc(C(=O)C3CC3)c3ccccc32)cc1C	.	1.4%	.	.	.
COc1ccc(N2CC(c3nc(-c4ccccc4C)no3)CC2=O)cc1Cl (configuration not stated)	.	3.1%	.	.	.
C/C=C/c1ccc(OCCCCN2C(=O)NC(C)(C)C2=O)c(OC)c1	?	-3.9%	0.0%	-1.2%	20µM*
COc1ccc(-c2nn(C)c3sc(C(=O)NCc4ccco4)cc23)cc1OC	?	0.5%	3.2%	-1.8%	20.0%
COC(=O)c1cc(=O)c(O)c2c(O)c(O)ccc2c1	.	.	.	.	4.3%
Cc1nc(NCc2ccccc2)c2nc(-c3ccccc3)n(C(C)CN(C)C)c2n1 (configuration not stated)	-15.5%	.	.	-0.3%	-0.9%
CCCN(CCC)C(=O)CSc1nc2n[nH]c(C)c2c(=N)n1-c1ccc(OC)cc1	1.58µM*	?	-1.2%	0.3%	?
COC(=O)[C@H](C)NC(=O)Nc1ccc(Oc2ccccc2)cc1	22.5%	0.7%	2.9%	-0.4%	25.1µM*
CN(Cc1ccccc1)c1nc2c(c(=O)[nH]c(=O)n2C)n1Cc1ccccc1	?	0.1%	-1.9%	0.0%[57.5 µM]	?
CCCCN1C(=O)/C(=C2\SC(N3CCCCC3)=NC2=O)c2ccccc21	10µM*	?	12.5%	-2.8%	25.1µM*
Nc1c(C(=O)OCC2CCCO2)c2nc3ccccc3nc2n1C1CCCC1 (configuration not stated)	2.51µM*	0.4%	2.7%	-5.7%[0.369 µM]	?
O=C(CN1CCSc2ccccc21)NCc1ccccc1F	.	1.6%	.	.	.
Cc1cc(C)nc(-n2nc(C)c(Sc3ccc(F)cc3)c2N)n1	2µM*	?	?	0.5%	17.8%
CCOC(=O)c1cc2c(=O)n3ccccc3nc2n(CCOC)c1=NC(=O)C(C)(C)C	10µM*	0.8%	-1.4%	-1.2%	3.2%
c1ccc(-c2nc(NC3CC3)nc(-n3ccnc3)n2)cc1	0.501µM*	3.5%	4.1%	0.0%	-14.9%
